Compound activity from PubChem BioAssay.
Only some compounds are listed: those with a hit (about 2.9% of all), similar ones and a draw of the others.
ADAM17 inh: inhibitors of human ADAM17. P78536. recombinant ADAM17, EDANS/DABCYL FRET peptide cleavage. inhibition, % at 6.95 µM. actives 0.83% (n = 370,000). AID 720648;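 active = inhibition above the mean of compounds lying between control limits plus 3 SD, set per campaign, cut at about 8.5% in these data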
PLC-gamma1 inh: PLC-gamma1 (human) inhibition, primary screen | purified PLC-gamma1, fluorogenic substrate, fluorescence | P19174 | actives 0.84% (n = 370,000) | inhibition, % at 12.2 µM; in the data active = inhibition above about 9.5%
KLK7 zymogen act: activates the human kallikrein-7 zymogen; P49862; actives 0.9% (n = 370,000); activation, % at 7 µM; purified proKLK7, EDANS-DABCYL substrate fluorescence; 100% is mature enzyme control, 0% vehicle;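 active = activation above the mean of all tested compounds plus 3 SD, computed per campaign excluding outliers beyond control limits, cut at about 13% in these data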
PLCb3 inh: blocks human PLC-beta3 enzyme activity; actives 0.18% (n = 370,000); Purified PLC-beta3, fluorogenic substrate, fluorescence; inhibition, % at 12.2 µM; Q01970; in the data active = inhibition above about 11%
ADAM10 inh: inhibits human ADAM10; O14672; recombinant ADAM10, EDANS/DABCYL FRET peptide cleavage, 3 h; inhibition, % at 7 µM; actives 0.62% (n = 370,000); AID 720582;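 active = inhibition above a per-campaign cutoff equal to the mean of compounds falling between control-based bounds plus 3 SD, cut at about 20% in these data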
Target sequence (O14672 214-748 limits assumed): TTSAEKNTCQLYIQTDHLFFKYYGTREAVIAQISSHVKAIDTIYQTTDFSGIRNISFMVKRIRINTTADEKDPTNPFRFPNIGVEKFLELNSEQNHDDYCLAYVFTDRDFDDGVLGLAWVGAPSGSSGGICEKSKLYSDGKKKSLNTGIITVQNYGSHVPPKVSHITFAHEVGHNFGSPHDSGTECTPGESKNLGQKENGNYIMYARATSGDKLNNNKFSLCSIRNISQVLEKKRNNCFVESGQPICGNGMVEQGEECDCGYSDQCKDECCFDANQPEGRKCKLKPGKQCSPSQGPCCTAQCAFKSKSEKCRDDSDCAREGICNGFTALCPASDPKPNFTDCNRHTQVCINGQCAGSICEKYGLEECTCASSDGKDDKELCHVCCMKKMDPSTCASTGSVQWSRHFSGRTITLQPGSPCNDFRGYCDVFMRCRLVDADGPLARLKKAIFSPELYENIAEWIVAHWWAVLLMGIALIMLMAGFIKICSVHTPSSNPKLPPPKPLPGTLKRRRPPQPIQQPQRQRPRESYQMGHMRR
ADAM10 confirm: confirmation of inhibitors of human ADAM10; ADAM10 QFRET peptide cleavage, EDANS fluorescence; shares compounds with ADAM10 inh; actives 1% (n = 2,100); inhibition, % at 6.95 µM;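 active = inhibition above about 20% chosen separately for each screening run, limit read from the data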
ADAM17 counter: counter-screen for ADAM10 exosite inhibitors: inhibitors of human ADAM17; shares compounds with ADAM10 inh; ADAM17 QFRET peptide cleavage, EDANS fluorescence; inhibition, % at 6.95 µM; actives 0.5% (n = 2,100);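 active = mean triplicate inhibition above the solvent-only control wells' mean plus 3 SD, cut at about 12% in these data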
ADAM10 counter: ADAM10 inhibition, counter-screen for ADAM17 exosite hits | shares compounds with ADAM17 inh | recombinant ADAM10, EDANS/DABCYL FRET peptide cleavage, 3 h | inhibition, % at 6.95 µM | actives 47% (n = 2,900) | AID 743256;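 active = mean inhibition over the triplicate runs exceeds the activity threshold set in the earlier primary screen, cut at about 20% in these data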
ADAM17 confirm: human ADAM17 inhibition, confirmation; actives 65% (n = 2,900); AID 743257; inhibition, % at 6.95 µM; shares compounds with ADAM17 inh; recombinant ADAM17, EDANS/DABCYL QFRET peptide cleavage;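 active = mean inhibition across replicates above the hit cutoff set in the primary screen, cut at about 8.5% in these data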
Of the large screens only hits and unclear results are named; the others gave an inactive call (follow-up assays come after a bar, where shown).

COC(=O)CN1C(=S)N(Cc2ccccc2)C(=O)C1CC(=O)Nc1ccc(Br)cc1 (stereo not drawn)	ADAM17 inh 12, ADAM10 inh 23 | ADAM10 confirm inactive | ADAM17 counter inactive | ADAM10 counter 27 | ADAM17 confirm 13
N#CC1=C(N)NC(SCC(=O)c2ccc(Br)cc2)=C(C#N)C12CCCCC2	ADAM17 inh 13, ADAM10 inh 22 | ADAM10 confirm inactive | ADAM17 counter inactive | ADAM10 counter 42 | ADAM17 confirm 19
O=S(=O)(Nc1ncccn1)c1ccc(NC(=S)Nc2ccccc2)cc1	none
CCOC(=O)c1[nH]c2ccc(F)cc2c1NC(=O)CCN1CCSCC1	none
CC(C)(C)NC(=O)CSc1nc2ccc(NC(=O)CSc3nnnn3Cc3ccccc3)cc2s1	ADAM17 inh 9.8, ADAM10 inh 25 | ADAM10 confirm inactive | ADAM17 counter inactive | ADAM10 counter 22 | ADAM17 confirm 14
COC(C/C=C/[C@H](O)[C@@H](C)OCc1ccccc1)OC	none
COc1ccc(N(CC(=O)NCCSC2CCCCC2)S(=O)(=O)c2ccccc2)c(OC)c1	ADAM17 inh 9.4, ADAM10 inh 21 | ADAM10 confirm inactive | ADAM17 counter inactive | ADAM10 counter inactive | ADAM17 confirm inactive
COc1ccc(NC(=O)CN(C)C(=O)c2cn(-c3ccccc3)nc2-c2ccc(Cl)cc2)cc1	ADAM17 inh 10, ADAM10 inh 20 | ADAM10 confirm inactive | ADAM17 counter inactive | ADAM10 counter 38 | ADAM17 confirm 18
Cc1cccc(NC(=O)c2nc[nH]c2C(=O)N[C@@H](C)c2ccccc2)c1	ADAM17 inh 10.0, ADAM10 inh 26 | ADAM10 confirm inactive | ADAM17 counter inactive | ADAM10 counter 29 | ADAM17 confirm 15
O=C(N[C@H](C(=O)N1CCC[C@H]1C(=O)NC1CCCC1)c1ccccc1)C1CC1	none
CC1=C(C(=O)Nc2ccc([N+](=O)[O-])cc2)C(c2cccc(C(F)(F)F)c2)NC(=S)N1c1ccccc1 (stereo not drawn)	ADAM17 inh 18, ADAM10 inh 34 | ADAM10 confirm inactive | ADAM17 counter inactive | ADAM10 counter 59 | ADAM17 confirm 32
CCCOc1ccc(NC(=O)CC2C(=O)N(Cc3ccccc3)C(=S)N2Cc2cccs2)cc1 (stereo not drawn)	ADAM17 inh 13, ADAM10 inh 26 | ADAM10 confirm inactive | ADAM17 counter inactive | ADAM10 counter 30 | ADAM17 confirm 16
CCOc1ccc(NC(=O)c2cccc(S(=O)(=O)NCc3cccnc3)c2)cc1	none
CC(C)C[C@H](NC(=O)c1nc[nH]c1C(=O)NCc1ccc(CNC(=O)OC(C)(C)C)cc1)C(=O)OC(C)(C)C	ADAM17 inh 16, ADAM10 inh 24 | ADAM10 confirm inactive | ADAM17 counter inactive | ADAM10 counter 52 | ADAM17 confirm 25
CCN(CC(=O)Nc1ccc(OC)cc1)C(=O)c1oc2c(Cl)cccc2c1C	none
CC(=O)NC(=S)Nc1ccc(NC(=S)NC(=O)c2cccs2)cc1	none
CCC(NC(=S)NCc1ccc(F)cc1)c1ccc(C(C)C)cc1 (stereo not drawn)	none
Cc1ccc(-n2c(SC/C=C/c3ccccc3)nnc2-c2cccs2)cc1	none
Cc1ccc(NC(=O)COC(=O)C2(c3ccc(Cl)cc3)CCCC2)cc1	ADAM17 inh 11, ADAM10 inh 32 | ADAM10 confirm inactive | ADAM17 counter inactive | ADAM10 counter 31 | ADAM17 confirm 14
C[C@H](O)[C@@H]1C(=O)N2CCc3c([nH]c4cccc(-c5ccccc5)c34)[C@@H]2C[C@@H]1N(C)CC1CCCCC1	none
CCN(CC)S(=O)(=O)c1ccc(C)c(NC(=O)CNc2cccc(S(=O)(=O)N3CCCC3)c2)c1	none
Cc1cc(CN2CCN(c3ncc(Cc4ccccc4)cn3)CC2)cc(C)c1O	none
Cc1ccc(S(=O)(=O)/N=C(/NC(=S)Nc2ccccc2)c2ccccc2)cc1	none
COc1cccc(N(C)C(=O)[C@@H](C2CC2)[C@@H](O)c2ccc(C(C)=O)cc2)c1	none
C[C@@H](NC(=O)c1nc[nH]c1C(=O)NCc1ccc(CNC(=O)OC(C)(C)C)cc1)c1ccccc1	ADAM17 inh 17, ADAM10 inh 45 | ADAM10 confirm inactive | ADAM17 counter inactive | ADAM10 counter 22 | ADAM17 confirm 16
CC(C)C[C@@H]1COc2cc(N(C)CCO)ccc2S(=O)(=O)N1	none
CC(C)(C)OC(=O)N1CCCC(C(=O)Nc2cccc(C(=O)NCCCCc3ccccc3)c2)C1 (stereo not drawn)	ADAM17 inh 13, ADAM10 inh 22 | ADAM10 confirm inactive | ADAM17 counter inactive | ADAM10 counter inactive | ADAM17 confirm 12
CCOC(=O)c1oc2ccccc2c1NC(=O)CN1CCN(C)CC1	none
O=C(Oc1ccc2c(-c3ccccc3)cc(=O)oc2c1)c1cccs1	none
CC(=O)Oc1ccc2c(c1)C(=O)CCCCCC(=O)O2	none
Nc1nc(SCC(=O)NCc2ccccc2)[nH]c(=O)c1NC(=O)c1ccccc1F	none
CCOC(=O)CC(=O)CSc1nc(CC)c(C)cc1C#N	none
CC(C)(C)OC(=O)NCCCC[C@H](NC(=O)c1nc[nH]c1C(=O)NCc1ccc(CNC(=O)OC(C)(C)C)cc1)C(=O)OC(C)(C)C	ADAM17 inh 13, ADAM10 inh 20 | ADAM10 confirm inactive | ADAM17 counter inactive | ADAM10 counter 29 | ADAM17 confirm 15
CC(C)N(Cc1ccccc1)S(=O)(=O)c1ccc(-n2cccn2)cc1	none
O=C1C=C(c2cccc(Cl)c2O)C[C@@H](c2ccc(Cl)cc2)C1	ADAM17 inh 14, ADAM10 inh 22 | ADAM10 confirm inactive | ADAM17 counter inactive | ADAM10 counter 22 | ADAM17 confirm 13
O=C(C[C@@H]1C=C[C@@H](NC(=O)C2CC2)[C@@H](CO)O1)NCc1ccccc1Cl	none
